Results from article PMC4336329 (PLoS ONE, 2015).
The whole screen tested about 310,000 compounds, of which about 14,000 (4.5%) showed an effect of 50% or more. Effects have a minus sign here. The entries come from a sample that favours strong results as a whole.

Each molecule was assayed against human ether-à-go-go-related gene (hERG) potassium channel (human, UniProt Q12809) (assay: primary screen, population patch clamp on CHO cells stably expressing hERG; higher = less effect of the substance).
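Further: peak tail current of the secondary pulse compared with the same well before compound.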

human ether-à-go-go-related gene (hERG) potassium channel, sequence (Q12809 whole entry, looked up): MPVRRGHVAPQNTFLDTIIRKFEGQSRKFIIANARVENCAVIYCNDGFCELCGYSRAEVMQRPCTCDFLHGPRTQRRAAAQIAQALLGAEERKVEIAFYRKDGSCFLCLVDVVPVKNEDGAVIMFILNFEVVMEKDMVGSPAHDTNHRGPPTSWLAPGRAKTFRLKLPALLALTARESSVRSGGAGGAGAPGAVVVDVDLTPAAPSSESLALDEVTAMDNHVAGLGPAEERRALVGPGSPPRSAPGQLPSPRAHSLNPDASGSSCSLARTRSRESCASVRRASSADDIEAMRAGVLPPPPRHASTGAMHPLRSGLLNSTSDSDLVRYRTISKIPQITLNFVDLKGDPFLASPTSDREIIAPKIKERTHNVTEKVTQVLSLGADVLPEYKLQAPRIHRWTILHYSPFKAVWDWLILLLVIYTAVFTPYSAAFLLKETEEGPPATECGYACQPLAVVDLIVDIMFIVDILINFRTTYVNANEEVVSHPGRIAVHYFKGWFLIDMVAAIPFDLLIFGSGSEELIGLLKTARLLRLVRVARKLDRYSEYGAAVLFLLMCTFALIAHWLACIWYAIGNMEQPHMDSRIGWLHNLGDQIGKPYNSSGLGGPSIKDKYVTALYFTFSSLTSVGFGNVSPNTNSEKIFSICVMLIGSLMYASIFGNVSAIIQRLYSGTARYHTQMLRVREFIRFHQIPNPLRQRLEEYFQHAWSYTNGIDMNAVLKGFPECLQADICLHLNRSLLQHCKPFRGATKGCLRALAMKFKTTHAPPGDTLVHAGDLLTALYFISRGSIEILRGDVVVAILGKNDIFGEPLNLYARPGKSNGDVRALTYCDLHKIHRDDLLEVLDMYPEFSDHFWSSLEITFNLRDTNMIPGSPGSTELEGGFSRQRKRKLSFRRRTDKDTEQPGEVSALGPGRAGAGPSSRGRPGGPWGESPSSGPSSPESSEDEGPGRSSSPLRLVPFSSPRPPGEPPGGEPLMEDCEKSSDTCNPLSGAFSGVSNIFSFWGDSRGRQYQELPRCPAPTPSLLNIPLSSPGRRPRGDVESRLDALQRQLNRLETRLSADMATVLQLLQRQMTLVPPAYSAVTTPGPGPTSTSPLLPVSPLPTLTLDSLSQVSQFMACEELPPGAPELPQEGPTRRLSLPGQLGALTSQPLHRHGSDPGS

SMILES	hERG current change (%, negative = inhibition) at 10uM [%]
Cc1ccc(-c2cc(-c3ccc(C)cc3)[n+](-c3ccc(C(=O)O)cc3)c(-c3ccc(C)cc3)c2)cc1.[O-][Cl+3]([O-])([O-])[O-]	26.5
Cc1cc2c(c(=O)n1CCN(C)C)C(c1ccccc1Br)C(C#N)=C(N)O2 (stereo not drawn)	-26.1
Cl.OCCCCNCc1ccc(OCc2ccc(Cl)cc2Cl)cc1	-51.6
COc1cc(NC(=O)Cc2cccs2)c(C(=O)O)cc1OC	21.7
CC(C)OCCCNC(=O)COc1ccc2oc3c(c2c1)CCCC3	-4.97
CCC(C(=O)Nc1nccs1)c1ccccc1 (stereo not drawn)	9.98
CCOC(=O)C1CCCN(C(=O)c2sc3nc(-c4ccc(F)cc4)cn3c2C)C1 (stereo not drawn)	-72.9
CCCOC(=O)CC1C(=O)NCCN1Cc1ccc(F)cc1 (stereo not drawn)	3.35
CCN(CC(=O)Nc1c(F)cccc1F)C(=O)CCCNC(=O)c1ccc(Cl)cc1	-7.06
COc1ccc2cc(CN(Cc3cccs3)Cc3nnnn3Cc3ccccc3)c(=O)[nH]c2c1	-11.3
Cc1ccc(S(=O)(=O)N(CC(=O)NCc2ccco2)Cc2ccc(F)cc2)cc1	-67.1
O=C1S/C(=C\c2ccccn2)C(=O)N1Cc1ccccc1F	9.45
COc1cc2cc(CN(CCCN3CCOCC3)Cc3nnnn3Cc3ccccc3)c(=O)[nH]c2cc1OC	-20.2
CC(C)N(CCCNC(=O)C1CCN(C(=O)c2cc3sccc3n2C)CC1)Cc1ccccc1	-23.2
CCCn1c(C)c(C(=O)OCC)c(O)c(-c2ccccc2)c1=O	19.5
CCOc1ccc(CN2CCN(C3CCSCC3)CC2CCO)cc1 (stereo not drawn)	-74.3
Cc1ccc(-n2[nH]c(C)c(/C=N/Nc3ccc([N+](=O)[O-])cc3[N+](=O)[O-])c2=O)cc1	23.9
O=C(O)C(=O)O.c1ccc(-c2ccccc2OCCOCCN2CCOCC2)cc1	6.15
CC(C)c1ccc(NC(=O)NCc2ccc3c(c2)OCO3)cc1	13.4

SMILES	hERG current change (%, negative = inhibition) at 10uM [%]
CC(C)Oc1ccc(C(CCNCc2ccc(O)cc2)c2ccccc2)cc1 (stereo not drawn)	-58.7
COc1ccccc1C(=O)NCC(=O)OCC(=O)c1cccc2ccccc12	4.06
CCCCn1c(CN2CCN(c3cccc(Cl)c3)CC2)nc2c1c(=O)[nH]c(=O)n2C	5.59
COCCNC(=O)/C(C#N)=C/c1c(N2CCN(c3ccccc3)CC2)nc2c(C)cccn2c1=O	5.92
CCn1nnnc1SCC(=O)c1ccc(NC(C)=O)cc1	0.37
COc1ccc2c(C)cc(SCC(=O)Nc3cccnc3Cl)nc2c1	10.3
CCCCNC(=O)C1Cc2cc(S(=O)(=O)N3CCCCC3)ccc2N1C(C)=O (stereo not drawn)	17.4
O=C(Nc1ccc(F)cc1)c1cc(S(=O)(=O)N2CCOCC2)cs1	-11
O=C(OCC(=O)N1CCc2ccccc2C1)c1ccc(N2CCOCC2)c([N+](=O)[O-])c1	-51
Cc1cc(Cl)ccc1NC(=S)N1CCN(C(=O)c2ccco2)CC1	-8.95
CCc1ccccc1NC(=O)CCC(=O)N1CCSc2ccccc21	-14.7
O=C(COc1cccc2c1CCN(Cc1ccc(Br)cc1)C2=O)N1CCOCC1	-58.4
CC(=O)c1ccc(NC(=O)COC(=O)c2ccccc2Sc2ccccc2C#N)cc1	18
Cc1ccc(C(=O)NCCCN2CCN(CCCNC(=O)c3ccc(C)cc3)CC2)cc1	-67.5
C/C(=C\C(=O)c1cccnc1)Nc1ccc(C)c(C)c1	-20
O=c1[nH]c2ccc(S(=O)(=O)N3CCN(C4CCCCC4)CC3)cc2[nH]c1=O	0.776
CCN(CC)S(=O)(=O)c1ccc2c(c1)nc(SC(C)C(N)=O)n2-c1ccc(OC)cc1 (stereo not drawn)	-51.7
COc1ccc(C(=O)N2CCN(c3ccc(NC(=O)c4cccnc4)cc3)CC2)cc1	-53.7
CS/C(N)=N/S(=O)(=O)c1ccc(NC(C)=O)cc1	17.6

SMILES	hERG current change (%, negative = inhibition) at 10uM [%]
O=C1CC(N2CCN(c3ccccn3)CC2)C(=O)N1c1ccc(F)cc1 (stereo not drawn)	14.7
O=C(Nc1cc(=O)[nH]c2ncnn12)c1ccccc1Cl	1.15
Cc1ccc2nc(N(CCCN(C)C)C(=O)c3sc4ccccc4c3Cl)sc2c1.Cl	-29.9
Cc1c(NC(=O)C(c2ccccc2)c2ccccc2)cccc1C(=O)O	16
Cc1cccc(-c2nnc3n2N=C(c2ccccc2Br)CS3)c1	-14.4
COC(=O)C1CCN(Cc2c(C(=O)N3C[C@@H](C)O[C@@H](C)C3)nc3ccc(Cl)cn23)CC1	21.1
O=C(NCCNC(=O)c1ccc(-c2ccc(Cl)c(Cl)c2)o1)c1cnccn1	-71.6
O=C(Cc1ccc(Cl)cc1)N1CCN(C(=O)c2ccco2)CC1	-12.8
CCC1Oc2ccc(C)cc2N(CC(=O)N2CCCC2)C1=O (stereo not drawn)	23.2
CCS(=O)(=O)N1CCN(Cc2ccncc2)CC1.O=C(O)C(=O)O	13.2
CCn1c(COc2ccccc2C)nnc1SCC(=O)OC	-9.68
CN(CCCCOc1ccc(F)cc1)Cc1ccccc1.O=C(O)C(=O)O	-54.7
CCN(CC)S(=O)(=O)c1ccc(NC(=O)CCN2C(=O)C3CC=CCC3C2=O)cc1 (stereo not drawn)	-30
Cc1cc(C(=O)Nc2cccnc2)on1	-3.6
O=C(NCc1ccccc1)c1cccc(COc2ccc(Cl)cc2)c1	5.77
O=C(Oc1ccc([N+](=O)[O-])cc1)N1CCC(N2CCCCC2)CC1	-65.4
O=C(Nc1ccc2oc(-c3ccccc3Cl)nc2c1)c1cncc(Br)c1	-8.01
CN1CCCN(C(=O)COc2cccc(C(F)(F)F)c2)CC1	-0.603
Cc1ccc(C)c(NC(=O)[C@@H]2CCCN2S(=O)(=O)c2ccccc2F)c1	10.9
